Screening data from PubChem.
This is a sample that favours compounds with a hit; in the whole collection about 1.9% have one here.
Hsp70 activator: switches on Hsp70 transcription | hit rate 0.04% among 200,000 | HeLa Hsp70 promoter luciferase reporter, luminescence; scaled: vehicle 0, proteasome-inhibitor control 100% | activation, % at 10 µM;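 active = activation above the mean across all tested compounds plus 3 SD, cutoff set per campaign, cut at about 5.5% in these data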;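 also: 100% = MG132 at 30 µM as the positive control and 0% = DMSO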
TNF necrop inh: inhibitors of TNF-alpha induced necroptosis in Jurkat FADD-/- cells; activation (protection from cell death), % at 10 µM; Jurkat FADD-/- TNF necroptosis rescue, ATP luminescence, 24 h; 0 = TNF only, 100 = no-TNF cells; hit rate 0.068% among 220,000;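 active = activation, meaning protection from cell death, of at least 50% relative to plate controls; inactive = activation below 50%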;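 also: necroptosis triggered by 40 ng/mL TNF-alpha added together with compound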
HSF1 activator: increases HSF-1 driven luciferase reporter signal | NIH3T3-HGL HSF-1 luciferase reporter, MG132, 8 h; 100% = twice DMSO control signal | activation, % at 9 µM | hit rate 1.7% among 300,000;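 active = mean replicate activation of at least 50% with a set share of replicates each reaching 50%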;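 also: 0% = median of the neutral control wells and 100% = twice that signal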
zVAD death inh: L929 zVAD cell death inhibition | viability rescue, % at 10 µM | L929 zVAD necroptosis rescue, ATP luminescence, 24 h; with zVAD 60 µM | hit rate 0.38% among 220,000;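 active = activation, scaled between plate controls, above about 75%, limit read from the data; inactive = activation under that limit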;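 also: 0% = zVAD with DMSO and 100% = DMSO alone without zVAD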
* = called active by the depositor; . = no result given.

SMILES | Hsp70 activator | TNF necrop inh | HSF1 activator | zVAD death inh
Cc1ccc(C)c(S(=O)(=O)N2CCN(C(=O)CSc3ccccc3F)CC2)c1 | . | . | 7 | .
c1ccc(N2CC3CCc4ccccc4C3=N2)cc1 (centres undefined) | . | 6 | 57* | 2
CCOC(=O)C1CCN(S(=O)(=O)c2c(Cl)ccc3nonc23)CC1 | . | . | 197* | .
ClCC1CSC(=NC23CC4CC(CC(C4)C2)C3)O1 (centres undefined) | 0 | 3 | 59* | 21
O=C(Nc1ccc2c(c1)CCC2)c1cnc(Cl)c(Cl)c1 | 0 | 0 | 58* | 1
Cc1ccc(NC(=S)Nc2ccccn2)cc1C | . | 4 | 40 | 1
COc1ccc2c(c1)O[C@@H](c1cccc(C(F)(F)F)c1)[C@H](O)C2=O | 0 | 0 | 11 | 1
COc1ccccc1NC(=O)C1=C(C)NC2=C(C(=O)CC(c3ccc(OC)c(OC)c3)C2)C1c1coc2ccccc2c1=O (centres undefined) | 0 | -6 | 67* | .
O=C1CCc2cc(S(=O)(=O)NCc3ccccc3Cl)cc3c2N1CC3 | . | . | 5 | .
O=S(=O)(Nc1c(O)ccc2ccccc12)c1cccc2ccccc12 | . | . | -92 | .
FC(F)(F)C(F)(F)c1nnc2ccc(-n3ccnc3)nn12 | 0 | 1 | -19 | 1
O=C1CC(c2ccco2)CC(O)=C1C=Nc1ccc(Br)cc1 (centres undefined) | 0 | -6 | 42 | -1
CSc1ncc(C(=O)Nc2ccc(C(C)=O)cc2)c(C)n1 | . | . | 9 | .
N#Cc1c2c(c(NCc3ccco3)n3c1nc1ccccc13)CCC2 | 0 | -1 | . | 1
[O-]/[N+](=C\c1ccncc1)c1ccc(Br)cc1 | 0 | -11 | 117* | .
COc1ccc2c(c1)CCc1c-2n[nH]c1C(=O)NCCC(C)C | . | . | 51* | .
COc1cccc(C2C(C(N)=O)=C(C)Nc3nc(-c4cccc(Cl)c4)nn32)c1 (centres undefined) | 0 | -2 | 99* | 3
CC1CCc2nc(/C(C#N)=C/c3cccnc3)sc2C1 (centres undefined) | 0 | -3 | 126* | 2
O=C(Cn1c(=O)n(-c2ccccc2)c(=O)n1CC(=O)N1CCCCC1)N1CCCCC1 | 0 | 1 | 1 | 0
C(=C1/CCCC2=C1Nc1ncnn1C2c1ccccc1)/c1ccccc1 (centres undefined) | 0 | -9 | 90* | 4
CCOc1ccc(/C=N/N(C)c2ccccc2)cc1OC | 0 | 0 | 73* | 1
CN(C(=O)c1ccco1)c1nnc(C23CC4CC(CC(C4)C2)C3)s1 | 0 | 0 | 21 | 1
O=C(NCc1ccccc1)C1(C(F)(F)F)C/C(=C/CCO)CCCO1 (centres undefined) | . | . | -6 | .
S=C(Nc1ccc2nsnc2c1)N1CCCC1 | 0 | 1 | 75* | 5
Cc1cc(C)cc(NC(=O)c2ccc(CSc3nnnn3C)cc2)c1 | 0 | 9 | 7 | 1
SMILES | Hsp70 activator | TNF necrop inh | HSF1 activator | zVAD death inh
COc1ccc(NC(=O)CNC(=O)Cc2ccccc2)cc1 | . | . | -10 | .
COc1ccc(/C=C/C(=O)c2ccc[nH]2)c(OC)c1OC | 0 | 14 | 15 | 52
O=C(c1ccc(-c2ccc([N+](=O)[O-])cc2)o1)N1CCCCC1 | 0 | 2 | 87* | 1
COc1cccc(C(=O)N/N=c2\sc3ccccc3n2C)c1 | 0 | -1 | 81* | 1
CC1(C)CC(=O)C2=C(C1)N1C(=C(C#N)C2c2ccc(Cl)cc2)N=C(N)c2ccccc21 (centres undefined) | 0 | -24 | 76* | .
N#Cc1c2c(c(Nc3ccc(O)cc3)n3c1nc1ccccc13)CCC2 | 0 | 1 | 66* | 0
Cc1cccc(C)c1NC(=O)CSc1nnc(Cn2nnc(-c3ccccc3)n2)n1-c1ccccc1 | 0 | -3 | 74* | 1
S=C(Nc1ccccc1)N1CCCCCC1 | 0 | -2 | 55* | 0
CC(C)SC1=NC(C)(C)C=C(/C=C/c2ccc(Cl)cc2Cl)N1 | 0 | -3 | 82* | -1
CCCCOC(=O)c1ccc(OC(=O)c2cccnc2)cc1 | 0 | -2 | 14 | 0
CC(=O)c1cnc2cc(-c3ccc(C)cc3)nn2c1C | 0 | -2 | -6 | 1
Clc1ccc(OCc2nnc(-c3ccccc3Br)o2)c(Cl)c1 | 0 | 0 | 61* | 0
COc1ccc(CN(C)CC(O)COC(c2ccc(OC)cc2)c2ccc(OC)cc2)cc1 (centres undefined) | . | . | 9 | .
CCOC(=O)C(Cc1ccc(O)cc1)NC(=O)CNC(=O)C1CCCN1C(=O)OC(C)(C)C (centres undefined) | 0 | 0 | 10 | 0
